Out of some 310,000 compounds screened, about 2,200 (0.71%) showed an effect of 50% or more. Effects have a minus sign here. The sample as a whole holds a higher share of strong results than the screen did.

The record followed here is paper PMC4336329 (PLoS ONE, 2015).

In the test the target is human ether-à-go-go-related gene (hERG) potassium channel (human, UniProt Q12809). Put plainly: primary screen, population patch clamp on CHO cells stably expressing hERG; higher = less effect of the substance.
human ether-à-go-go-related gene (hERG) potassium channel, sequence (Q12809 whole entry, looked up): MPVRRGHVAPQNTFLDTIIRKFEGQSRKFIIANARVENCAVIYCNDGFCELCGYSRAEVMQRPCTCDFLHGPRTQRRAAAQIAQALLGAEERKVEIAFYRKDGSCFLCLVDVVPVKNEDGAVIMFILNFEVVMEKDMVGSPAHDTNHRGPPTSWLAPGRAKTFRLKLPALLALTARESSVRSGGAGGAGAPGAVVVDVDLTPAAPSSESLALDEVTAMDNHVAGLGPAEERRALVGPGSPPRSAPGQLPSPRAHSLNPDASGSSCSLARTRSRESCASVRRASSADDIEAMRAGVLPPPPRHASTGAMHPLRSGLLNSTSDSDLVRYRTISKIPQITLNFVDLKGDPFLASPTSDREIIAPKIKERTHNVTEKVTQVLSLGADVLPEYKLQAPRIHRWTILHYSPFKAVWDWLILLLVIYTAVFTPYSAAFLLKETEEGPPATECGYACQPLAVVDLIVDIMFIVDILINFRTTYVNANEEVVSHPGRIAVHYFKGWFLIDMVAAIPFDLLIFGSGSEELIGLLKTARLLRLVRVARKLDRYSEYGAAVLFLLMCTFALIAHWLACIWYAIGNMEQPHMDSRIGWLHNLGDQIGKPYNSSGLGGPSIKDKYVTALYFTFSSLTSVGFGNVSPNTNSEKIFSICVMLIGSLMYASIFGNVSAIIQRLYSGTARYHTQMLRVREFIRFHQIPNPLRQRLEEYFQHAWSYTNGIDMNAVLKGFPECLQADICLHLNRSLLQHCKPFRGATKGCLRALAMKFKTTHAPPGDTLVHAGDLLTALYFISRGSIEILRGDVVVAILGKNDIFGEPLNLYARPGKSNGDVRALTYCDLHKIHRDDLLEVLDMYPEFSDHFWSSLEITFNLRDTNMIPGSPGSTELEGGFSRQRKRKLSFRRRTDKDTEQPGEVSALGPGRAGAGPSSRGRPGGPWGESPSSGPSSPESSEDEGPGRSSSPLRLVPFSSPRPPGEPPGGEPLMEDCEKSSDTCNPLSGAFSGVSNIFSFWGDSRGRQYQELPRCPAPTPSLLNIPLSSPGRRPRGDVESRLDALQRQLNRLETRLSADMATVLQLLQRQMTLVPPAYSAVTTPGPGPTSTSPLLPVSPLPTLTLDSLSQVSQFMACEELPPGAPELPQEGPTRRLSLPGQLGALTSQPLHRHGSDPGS
Consider `Cc1cc(C)cc(NC(=O)C(OC(=O)c2cccs2)c2ccccc2)c1` (stereo not shown), for which the “hERG current change (%, negative = inhibition) at 1uM” value is 16.7%. As for `CCC1(CC)NC(=O)N(CC(=O)Nc2ccc(S(=O)(=O)N3CCOCC3)cc2)C1=O`, the “hERG current change (%, negative = inhibition) at 1uM” value was 3.3%. In the case of `O=C(NC(NC(=S)Nc1ccccc1C(=O)O)C(Cl)(Cl)Cl)c1ccco1` (stereo not shown), the “hERG current change (%, negative = inhibition) at 1uM” value was determined as 5.62%.

On to `Cn1c(=O)c2c(nc(NC3CCCCC3)n2CC(=O)C23CC4CC(CC(C4)C2)C3)n(C)c1=O`, for which the “hERG current change (%, negative = inhibition) at 1uM” value was 15.4%. Take `NC(=S)Nc1cccc2cc3ccccc3cc12`: the “hERG current change (%, negative = inhibition) at 1uM” value worked out at 0.594%. The same measure for `CCC(=O)N(Cc1ccc(C)cc1)Cc1cc2cc3c(cc2[nH]c1=O)OCO3`: 0.914%; for `COc1ccc(C(=O)OCc2nnc(-c3ccccc3)o2)cc1S(=O)(=O)N1CCOCC1`: 4.07%; for `O=C(CSc1nnc(COc2ccccc2)o1)NC1CC2CCC1C2` (stereo not shown): 14.8%. With `CCOC(=O)c1c(C)[nH]c(C(=O)O)c1C`, the “hERG current change (%, negative = inhibition) at 1uM” value was 11.5%. Consider `CC(NC(=O)Cc1ccccc1)c1cc2c(cc1Br)OCCCO2` (stereo not shown), for which the “hERG current change (%, negative = inhibition) at 1uM” value was 6.49%. For `O=C(NNC(=O)c1ccccc1[N+](=O)[O-])c1csc(N2CCOCC2)n1` the value was 0.109%; for `N=c1c(S(=O)(=O)c2ccccc2)cc2c(=O)n3ccccc3nc2n1C1CCCC1`, 8.93%; for `NC(=O)NCc1ccc(F)cc1`, 4.8%. The same measure for `O=C(CN1CCC(NC(=O)c2cccc(F)c2)CC1)Nc1ccc(Br)cc1`: -53.9%; for `COc1ccc(C2c3ccc4ccccc4c3Oc3ncn(CCCN(C)C)c(=N)c32)cc1` (stereo not shown): -29%; for `O=C(CN1CCN(Cc2ccccc2)CC1)Nc1ccc(Cl)cc1`: -32.3%. For `CCOC(=O)c1c(NC(=S)Nc2ccccc2)sc2c1CCN(CC)C2` the value was -80.2%; for `CCOc1ccc(S(=O)(=O)Nc2cccc(OC)c2)cc1`, -5.91%. Regarding `c1cnc2ccc(C(c3nnnn3C3CCCCC3)N3CCN(C4CCCCC4)CC3)cc2c1` (stereo not shown), the “hERG current change (%, negative = inhibition) at 1uM” value is on record as -87%. On to `COc1ccc(Nc2nc(N3CCCC3)nc3ccccc23)c(OC)c1`, for which the “hERG current change (%, negative = inhibition) at 1uM” value came out at -7.36%. For `O=C(Nc1ccccc1N1CCN(C(=O)c2ccccc2)CC1)c1cccc(Cl)c1` the value was -12.6%; for `COc1ccc(NC(=O)c2ccc(S(=O)(=O)NCc3cccnc3)cc2)cc1`, -13.3%; for `Cc1cccn2c(=O)c3cc(C(=O)NCCN4CCOCC4)c(=N)n(CCCN4CCOCC4)c3nc12`, 16.7%. The same measure for `COc1ccc(Nc2nc(N3CCCCC3)nc3ccccc23)c(OC)c1`: -12.1%; for `Cc1ccc(OCCNC(=O)c2ccc(NC(=O)CC3SC(N4CCCC4)=NC3=O)cc2)cc1` (stereo not shown): -6.94%; for `Cc1ccc(CN2CCN(Cc3ccc(-n4cccn4)cc3C)CC2CCO)cc1` (stereo not shown): -83.8%. For `CCN(CC1CCCN(CCc2cccc(OC)c2)C1)C(=O)c1ccoc1C` (stereo not shown) the value was -27.8%; for `Cn1c(=O)[nH]c(=O)c2c1nc(SCC(N)=O)n2Cc1cccc(Br)c1`, 4.47%.

As to `CCN1CCN(C(=O)/C=C/c2ccc(OC)c(OC)c2)CC1`, the “hERG current change (%, negative = inhibition) at 1uM” value is recorded as 14.8%. The same measure for `CSc1ccc(CN2CCC(C(=O)NCc3ccc(C)cc3)CC2)cc1.O=C(O)C(=O)O`: -76.1%; for `CN1CCN(C(CNS(=O)(=O)c2ccc(Br)cc2)c2ccc3c(c2)OCO3)CC1` (stereo not shown): -59.5%; for `O=C(Nc1ccc(N2CCN(C(=O)c3cccs3)CC2)cc1)c1ccc(Br)o1`: -52.7%. As for `Cn1c(C(=O)c2ccccc2[N+](=O)[O-])nc2ccccc21`, the “hERG current change (%, negative = inhibition) at 1uM” value is -9.27%. The same measure for `CCOC(=O)N1CCN(Cc2nc(N)nc(Nc3ccc(Oc4ccccc4)cc3)n2)CC1`: -36.8%; for `CCc1nc2c(nnn2Cc2ccc(F)cc2)c(=O)[nH]1`: 1.79%. For `COc1cc(C(CCN2CCCCC2)c2c(OC)cc(OC)c3c(C)cc(=O)oc23)cc(OC)c1OC` (stereo not shown) the value was -96.3%; for `CN(C)CCCN(C(=O)c1ccco1)c1nc2c(F)cccc2s1.Cl`, -62.9%; for `CCN(CC)Cc1ccccc1Sc1ccccc1.O=C(O)/C=C\C(=O)O`, -6.63%. For `Cc1ccc2c(c1)CCCN2C(=O)c1ccncc1` the value was 8.11%; for `CNc1sc(C(=O)c2ccc(F)cc2)c(N)c1-c1nc2ccccc2s1`, 5.15%.

With `COc1ccc(-c2cc3ccccc3n2CC(O)CN2CCC(C)CC2)cc1.O=C(O)C(=O)O` (stereo not shown), the “hERG current change (%, negative = inhibition) at 1uM” value is recorded as -49.8%. For `CCOc1ccc(N2CC(C(=O)N3CCc4ccccc4C3)CC2=O)cc1` (stereo not shown) the value was -67.1%; for `O=C(Cn1nnc(-c2ccc(Cl)cc2)n1)NC1CCS(=O)(=O)C1` (stereo not shown), 0.0052%; for `CC1CC(C)CN(CCCOc2ccccc2[N+](=O)[O-])C1.O=C(O)C(=O)O` (stereo not shown), 5.91%. For `O=C(NCCS(=O)(=O)N1CCN(c2ccccc2F)CC1)C1CC(=O)N(c2ccccc2)C1` (stereo not shown) the value was 11.6%. For `C/C(CC(=O)Nc1ccc(N(C)C)cc1)=N\NC(=O)c1ccc(C(C)(C)C)cc1` the value was 15.5%; for `CCC(=O)Nc1nc(C)c(C(=O)N2CCCCC2)s1`, 12.8%; for `C/C=C(/C)C(=O)O[C@@H]1c2c(ccc3ccc(=O)oc23)OC(C)(C)[C@@H]1OC(=O)/C(C)=C\C`, 9.46%.

As to `Cc1ccc(SCc2nc3ccccc3n2CC(=O)Nc2c(C)cccc2C)cc1`, the “hERG current change (%, negative = inhibition) at 1uM” value is reported as 6.88%. The same measure for `CN1CC(C(=O)c2ccc(Cl)cc2)C(c2ccccc2)C1` (stereo not shown): 6.78%; for `O=C(NCc1ccccc1)c1cnsn1`: 7.4%; for `Nc1c(C(=O)c2ccccc2)sc2snc(SCC(=O)c3ccccc3)c12`: 14.8%.

As for `CCOC(=O)O[C@]1(C(=O)COC(=O)CC)CC[C@H]2[C@@H]3CCC4=CC(=O)C=C[C@]4(C)[C@H]3[C@@H](O)C[C@@]21C`, the “hERG current change (%, negative = inhibition) at 1uM” value worked out at 8.4%. For `C=CCc1ccccc1OCC(O)CN1CCN(c2ccccc2F)CC1.Cl` (stereo not shown) the value was -0.42%; for `O=C(Nc1nnc(-c2cccnc2)o1)c1cccc(Cl)c1`, 3.43%; for `O=C1c2ccccc2C(=O)N1Cc1cccnc1`, 15.6%. For `O=C1CC2(CCN(C(=O)COc3ccc(F)cc3)CC2)Oc2ccccc21` the value was -17%.

In the case of `CCCCn1c(CCNC(=O)c2ccco2)nc2ccccc21`, the “hERG current change (%, negative = inhibition) at 1uM” value is listed as 7.54%. The same measure for `CCCOC1OC(=O)c2c1ccc(OC)c2OC` (stereo not shown): 11.9%; for `O=C(CC1NCCNC1=O)Nc1cccc([N+](=O)[O-])c1` (stereo not shown): 6.97%.

`CCN1CCN(c2ccc(S(=O)(=O)N3CCCCC3)cc2NC(=O)/C=C/c2ccc([N+](=O)[O-])cc2)CC1`: the “hERG current change (%, negative = inhibition) at 1uM” value is 6.53%.

Turning to `COc1ccc(Br)cc1C(=O)Nc1cccc(C)c1C`, the “hERG current change (%, negative = inhibition) at 1uM” value is listed as 2.14%. The same measure for `COCCNC(=O)c1cccc(OC2CCN(Cc3ccc(F)cc3OC)CC2)c1`: 10.6%; for `O=C(/C=C/c1ccc(F)cc1)N1CCCN(C(=O)/C=C/c2ccc(F)cc2)CC1`: -84.7%; for `COc1cc(CN2CCN(Cc3ccc([N+](=O)[O-])cc3)CC2)c([N+](=O)[O-])cc1OC.O=C(O)C(=O)O`: -25.4%.

For the compound `C=CCON/C(CCC)=C1\C(=O)CC(C)(C)CC1=NC`, the “hERG current change (%, negative = inhibition) at 1uM” value is reported as 18.6%. As for `O=C(NCc1ccc2c(c1)OCO2)c1cc(-c2ccccc2Cl)on1`, the “hERG current change (%, negative = inhibition) at 1uM” value is 12.4%. The same measure for `Cn1c(=O)c(C(=O)CN2CCN(Cc3ccc4c(c3)OCO4)CC2)c(N)n(Cc2ccccc2)c1=O`: -40.4%.

Regarding `CC(=O)Nc1ccc(CN(C)CC2CCCN(CCc3cccc(C(F)(F)F)c3)C2)cc1` (stereo not shown), the “hERG current change (%, negative = inhibition) at 1uM” value is -18.4%.

On to `O=[N+]([O-])/C=C/c1c(OCc2ccccc2)ccc2ccccc12`, for which the “hERG current change (%, negative = inhibition) at 1uM” value was -3.83%. For `O=C(Nc1cc(Cl)cc(Cl)c1)c1cnn2cccnc12` the value was 16.2%. For `CCOC(=O)C1CCN(C(=O)CCc2c(C)nc3cc(-c4ccccc4)nn3c2C)CC1` the value was -62%; for `Cc1nc(N2CCN(C(=O)CCC(=O)O)CC2)c2c(C)c(C)sc2n1`, -4.32%. In the case of `CC(Sc1nc2ccccc2n1C)C(=O)Nc1ccc(N2CCOCC2)cc1` (stereo not shown), the “hERG current change (%, negative = inhibition) at 1uM” value was 6.2%. On to `CCOCCCNC(=O)CNC(=S)N(Cc1ccccc1F)C1CCCCC1`, for which the “hERG current change (%, negative = inhibition) at 1uM” value is reported as -6.79%. Turning to `O=C(CN1CCN(Cc2ccccc2F)CC1)Nc1ccccc1Cl`, the “hERG current change (%, negative = inhibition) at 1uM” value is recorded as 8.26%. For `CCCCN(CC)CCCNC(=O)c1cn(CC)c2ccc(S(=O)(=O)N3CCc4ccccc4C3)cc2c1=O` the value was -71.9%; for `Cc1ccc2nc3c(cc(C(=O)NCCc4ccccc4)c(=N)n3CCCN3CCOCC3)c(=O)n2c1`, -77.5%; for `Cc1ccc2[nH]cc(C(=O)CCl)c2c1`, 15.2%. For `O=C1NC(=Nc2cccc([N+](=O)[O-])c2)SC1(CO)CO` the value was 2.12%. For `O=C(CN1CCN(C(=O)c2c(F)cccc2F)CC1)Nc1ccccc1C(F)(F)F` the value was 3.09%; for `CCS(=O)(=O)c1ccc(O)c(NC(=O)COc2ccccc2)c1`, 12.6%; for `O=C(NC1CCCCC1)N1CCC(c2nc3ccc(Cl)cc3[nH]2)CC1`, 6.29%.

`Cc1nc(NCCC(C)C)c2nnn(Cc3ccccc3)c2n1`: the “hERG current change (%, negative = inhibition) at 1uM” value came out at 11.3%.

Take `CCc1ccc(-c2nc(CN3CCC(C(=O)NCc4ccco4)CC3)c(C)o2)cc1`: the “hERG current change (%, negative = inhibition) at 1uM” value is listed as -51.1%. For `COc1ccc(N2CCN(C(=O)c3ccccc3)CC2)c([N+](=O)[O-])c1` the value was -33.8%. For `Cc1ccccc1C(=O)N1CCC(C(=O)Nc2ccc(C)c(S(=O)(=O)N3CCCCC3)c2)CC1` the value was 2.28%; for `Cc1ccc2nc(C)n(-c3ccc(F)cc3)c(=O)c2c1`, 19%.

Regarding `NC(=O)CSc1nc2c(c(=O)n1-c1ccccc1)C1(CCCCC1)Cc1ccccc1-2`, the “hERG current change (%, negative = inhibition) at 1uM” value was 16.4%.

In the case of `CC1CCCC(C)N1CC(O)COc1ccc(Cl)cc1` (stereo not shown), the “hERG current change (%, negative = inhibition) at 1uM” value was -57.6%. For `Cc1ccc(N(CC(O)CN2CCCCC2)S(=O)(=O)c2ccccc2)cc1` (stereo not shown) the value was -68.7%; for `CC1CCN(C(=O)c2cccc(S(=O)(=O)N3CCCCC3)c2)CC1`, 2.17%.

For `CCOC(=O)c1c(CSc2ccc(C)cc2)n(C)c2cc(Br)c(O)c(CN(C)C)c12.Cl.O`, the “hERG current change (%, negative = inhibition) at 1uM” value was determined as 18%. For the compound `O=C(OCC(=O)N(C1CCCCC1)C1CCCCC1)c1ccco1`, the “hERG current change (%, negative = inhibition) at 1uM” value is 9.71%.

For the compound `Cc1ccc(SCCC(=O)NCCSCc2ccccc2C)cc1`, the “hERG current change (%, negative = inhibition) at 1uM” value is recorded as 10.1%. For `Cc1ccc(CN2CCN(Cc3cccn3-c3nccs3)CC2CCO)cc1` (stereo not shown) the value was -79.7%. The same measure for `N#Cc1ccccc1OCC(=O)OCC(=O)c1c[nH]c2ccccc12`: 7.92%.
